Nine compounds from PubChem BioAssay (NCATS) can be followed below.

Values without a mark were called inactive. Records with an inconclusive call do not appear. Activity calls are given as the source filed them. Calls come from the whole dose curve; as a rule, active = well fitted curve in the direction sought with a large enough effect; inconclusive = small, poorly fitted or top-dose-only effect, or another doubt; inactive = no such curve, though single readings can be large; an effect the other way counts as inactive or inconclusive.

Test [1] is described as follows: Primary fluorescence-based thiol-reactive (MSTI) qHTS assay for identification of artifact compounds. (AID 1845221). For activity change, negative = thiol reactive: series mostly up to about 54 µM. Note: nearly all actives have a fitted effect of over 65% in size. Note: potency is the fitted concentration of half-maximal effect. In a few lines: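 Compounds were incubated 1 h at room temperature in the dark with the MSTI probe (4 uM) in PBS pH 7.4, 2% DMSO. Signals were normalized between Acetyl-MSTI and MSTI.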
On the technique in general: Quantitative high-throughput screening tests each substance at several concentrations.

Test [2] deals with Nanoluciferase (engineered Oplophorus gracilirostris luciferase). The experiment in a line: Primary Nanoluciferase (NLuc) qHTS assay for identification of artifact compounds. (AID 1845222).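 Note: NLuc secreted into diluted conditioned medium of S16 cells; series mostly up to about 54 µM; 0% = DMSO and -100% = no enzyme.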 In a few lines: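 Using secreted nanoluciferase in S16 culture medium (0.22 um filtered, 1:55 dilution), compounds were preincubated 15 min at RT. Signal was generated with Nano-Glo reagent (1:100) over 5 min.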

Test [3] can be described thus: Primary redox qHTS assay for identification of artifact compounds. (AID 1845223).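 Note: 0% = DMSO and 100% = reference compound.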 The procedure, abridged: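 Amplex Red (25 uM) and HRP (250 mU/mL) in HBSS, with compounds for 15 min, then 250 uM DTT for 30 min, room temperature, dark. Fluorescence 525/598 nm read; normalized to DMSO and 10 uM DA3003; Hill fit.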

Consider `C[C@@H]1O[C@@H](O[C@H]2[C@H](O[C@H]3CC[C@@]4(C)C(CC[C@]5(C)C4CC=C4[C@@H]6CC(C)(C)CC[C@]6(C(=O)O)CC[C@]45C)[C@]3(C)CO)OC[C@H](O)[C@@H]2O)[C@H](O)[C@H](O[C@@H]2OC[C@@H](O)[C@H](O)[C@H]2O)[C@H]1O` (some centres not stated), for which, in test [1], the activity change, negative = thiol reactive was 366% [at 11.5 µM]. Moreover, in test [2], the activity, negative = inhibition was 0.957% [at 11.6 µM]. Further, the redox activity (% of DA3003) in test [3] is 0.416% [at 11.5 µM].
Consider `COC(=O)C1=CO[C@@H](O[C@@H]2O[C@H](CO)[C@@H](O)[C@H](O)[C@H]2O)[C@@H]2[C@@](C)(O)[C@@H](O)C[C@]12O`, for which the Potency result in test [1], in test [2] and in test [3] was “inactive” each time.
As for `COC1=CC(=O)O[C@@H](/C=C/c2ccccc2)[C@@H]1O`, the Potency result in test [1], in test [2] and in test [3] was “inactive” throughout.
In the case of `CC(C)=CCC/C(C)=C/CC/C(C)=C/CC[C@]1(C)CCc2cc(O)cc(C)c2O1`, the Potency result in test [1], in test [2] and in test [3] was “inactive” throughout.
Regarding `CC1=C2[C@@H]([C@H](C)CC[C@H]2/C=C(\C)C(=O)O)[C@H](O)C1`, the Potency entry in test [1], in test [2] and in test [3] was “inactive” throughout.
In the case of `C[C@H]1[C@H](C)CC[C@]2(C(=O)O)CC[C@]3(C(=O)O)C(=CCC4[C@@]5(C)CC[C@H](O[C@@H]6O[C@H](C)[C@@H](O)[C@H](O)[C@H]6O)C(C)(C)C5CC[C@]43C)[C@H]12` (some centres not stated), the Potency result in test [1], in test [2] and in test [3] was “inactive” each time.
With `C=C1CCC2C(OC(=O)C2(O)COC(C)=O)C2C(=C)C(O)CC12` (configuration not stated), the Potency in test [1] is 7.36 µM (active). Moreover, the Potency entry in test [2] and in test [3] was “inactive” in each case.
`C=C(C)[C@H]1C[C@@H](O)C(=C)CC[C@@H](O)C(=C)[C@@H](O)C1`: the Potency in test [1] is 11.9 µM (active). For the same compound, the Potency entry in test [2] and in test [3] was “inactive” in each case.
On to `CC(=O)OC[C@@]12[C@@H](OC(C)=O)C[C@@H](C)[C@](C)([C@@H]3C[C@H]4C=CO[C@H]4O3)[C@H]1CCC[C@]21CO1`, for which the Potency result in test [1], in test [2] and in test [3] was “inactive” in each case.
